Source: PubChem BioAssay (NCATS)
Results filed as inconclusive are left out. The source made the active and inactive calls. Unless noted, calls come from the whole dose curve; as a rule, active = well fitted curve in the direction sought with a large enough effect; inconclusive = small, poorly fitted or top-dose-only effect, or another doubt; inactive = no such curve, though single readings can be large; an effect the other way counts as inactive or inconclusive.

Assays:
[1] = target: ATP-dependent 6-phosphofructokinase (Trypanosoma brucei brucei) (UniProt O15648); experiment: qHTS Assay to Find Inhibitors of T. brucei phosphofructokinase: hit validation (AID 492961);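 note: luminescence reports ADP formed as PFK phosphorylates fructose-6-phosphate with ATP; % is set by controls: 0 for no effect and ±100 for the full control effect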
In short: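 Compounds titrated; %activity normalized to 0x and 1x enzyme controls, curve-fitted. Readout: ADP-Glo luminescence after 45 min room-temperature reaction of 1.25 nM PFK, 0.1 mM ATP, 0.5 mM F6P, pH 8.0.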

[2] = target: Luciferin 4-monooxygenase (Photinus pyralis) (UniProt P08659); experiment: Biochemical firefly luciferase enzyme assay for NPC (AID 624030);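 note: purified P. pyralis luciferase at 10 nM with luciferin and ATP substrate; 0% = DMSO and -100% = full luciferase inhibition by PTC124 control; nearly all actives have a fitted effect of over 70% in size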
In short: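 Purified P. pyralis luciferase at 10 nM in 50 mM Tris Acetate (final), luminescence read within 5 minutes of enzyme addition to compounds. Activity normalised to PTC124 versus DMSO; concentration-response curves classed by r2, magnitude and activity.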

[3] = S16 Schwann cell PMP22 intronic element beta-lactamase assay (AID 624044; calls by dose curve;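 note: 0% = DMSO and -100% = potassium clavulanate positive control; nearly all actives have a fitted effect of over 15% in size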)
In short: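 Rat S16 Schwann cells with beta-Lac driven by a PMP22 intronic element, compound-treated 24 h at 37 °C. LiveBLAzer FRET B/G read: 460 nm normalized to potassium clavulanate vs DMSO; 535 nm FRET as viability; concentration-effect curves classified.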

[4] = qHTS profiling for inhibitors of Plasmodium falciparum proliferation (AID 504749);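 note: 0% = DMSO vehicle and full inhibition = artemisinin control; nearly all actives have a fitted effect of over 60% in size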; details: P. falciparum in erythrocytes, SYBR Green DNA, 72 h, at 28.7 µM (top of the series)
In short: (§1)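 P. falciparum-infected erythrocytes (0.3% parasitemia, 2.5% hematocrit) incubated with compound 72 h at 37 C, 5% CO2. Parasite DNA detected by SYBR Green after lysis, overnight at room temperature; normalised to 0.29 uM artemisinin and DMSO.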

3D7 = experiment: as above; details: P. falciparum in erythrocytes, SYBR Green DNA, 72 h; series mostly up to 28.7 µM
In short: as §1

AA1029 = experiment: as above; details: P. falciparum in erythrocytes, SYBR Green DNA, 72 h; series mostly up to 28.7 µM
In short: as §1

AS120 = experiment: as above; details: P. falciparum in erythrocytes, SYBR Green DNA, 72 h; series mostly up to 28.7 µM
In short: as §1

ATS189 = experiment: as above; details: P. falciparum in erythrocytes, SYBR Green DNA, 72 h; series mostly up to 28.7 µM
In short: as §1

ATS95 = experiment: as above; details: P. falciparum in erythrocytes, SYBR Green DNA, 72 h; series mostly up to 28.7 µM
In short: as §1

C2A = experiment: as above; details: P. falciparum in erythrocytes, SYBR Green DNA, 72 h; series mostly up to 28.7 µM
In short: as §1

CP185 = experiment: as above; details: P. falciparum in erythrocytes, SYBR Green DNA, 72 h; series mostly up to 28.7 µM
In short: as §1

CP191 = experiment: as above; details: P. falciparum in erythrocytes, SYBR Green DNA, 72 h; series mostly up to 28.7 µM
In short: as §1

CP192 = experiment: as above; details: P. falciparum in erythrocytes, SYBR Green DNA, 72 h; series mostly up to 28.7 µM
In short: as §1

CP194 = experiment: as above; details: P. falciparum in erythrocytes, SYBR Green DNA, 72 h; series mostly up to 28.7 µM
In short: as §1

CP201 = experiment: as above; details: P. falciparum in erythrocytes, SYBR Green DNA, 72 h; series mostly up to 28.7 µM
In short: as §1

CP203 = experiment: as above; details: P. falciparum in erythrocytes, SYBR Green DNA, 72 h; series mostly up to 28.7 µM
In short: as §1

CP211 = experiment: as above; details: P. falciparum in erythrocytes, SYBR Green DNA, 72 h; series mostly up to 28.7 µM
In short: as §1

CP215 = experiment: as above; details: P. falciparum in erythrocytes, SYBR Green DNA, 72 h; series mostly up to 28.7 µM
In short: as §1

CP217 = experiment: as above; details: P. falciparum in erythrocytes, SYBR Green DNA, 72 h; series mostly up to 28.7 µM
In short: as §1

CP237 = experiment: as above; details: P. falciparum in erythrocytes, SYBR Green DNA, 72 h; series mostly up to 28.7 µM
In short: as §1

CP238 = experiment: as above; details: P. falciparum in erythrocytes, SYBR Green DNA, 72 h; series mostly up to 28.7 µM
In short: as §1

CP247 = experiment: as above; details: P. falciparum in erythrocytes, SYBR Green DNA, 72 h; series mostly up to 28.7 µM
In short: as §1

CP250 = experiment: as above; details: P. falciparum in erythrocytes, SYBR Green DNA, 72 h; series mostly up to 28.7 µM
In short: as §1

CP252 = experiment: as above; details: P. falciparum in erythrocytes, SYBR Green DNA, 72 h; series mostly up to 28.7 µM
In short: as §1

CP256 = experiment: as above; details: P. falciparum in erythrocytes, SYBR Green DNA, 72 h; series mostly up to 28.7 µM
In short: as §1

CP260 = experiment: as above; details: P. falciparum in erythrocytes, SYBR Green DNA, 72 h; series mostly up to 28.7 µM
In short: as §1

CP265 = experiment: as above; details: P. falciparum in erythrocytes, SYBR Green DNA, 72 h; series mostly up to 28.7 µM
In short: as §1

CP266 = experiment: as above; details: P. falciparum in erythrocytes, SYBR Green DNA, 72 h; series mostly up to 28.7 µM
In short: as §1

CP268 = experiment: as above; details: P. falciparum in erythrocytes, SYBR Green DNA, 72 h; series mostly up to 28.7 µM
In short: as §1

CP269 = experiment: as above; details: P. falciparum in erythrocytes, SYBR Green DNA, 72 h; series mostly up to 28.7 µM
In short: as §1

CP286 = experiment: as above; details: P. falciparum in erythrocytes, SYBR Green DNA, 72 h; series mostly up to 28.7 µM
In short: as §1

CP291 = experiment: as above; details: P. falciparum in erythrocytes, SYBR Green DNA, 72 h; series mostly up to 28.7 µM
In short: as §1

CP297 = experiment: as above; details: P. falciparum in erythrocytes, SYBR Green DNA, 72 h; series mostly up to 28.7 µM
In short: as §1

CP305 = experiment: as above; details: P. falciparum in erythrocytes, SYBR Green DNA, 72 h; series mostly up to 28.7 µM
In short: as §1

CP315 = experiment: as above; details: P. falciparum in erythrocytes, SYBR Green DNA, 72 h; series mostly up to 28.7 µM
In short: as §1

CP325 = experiment: as above; details: P. falciparum in erythrocytes, SYBR Green DNA, 72 h; series mostly up to 28.7 µM
In short: as §1

CP329 = experiment: as above; details: P. falciparum in erythrocytes, SYBR Green DNA, 72 h; series mostly up to 28.7 µM
In short: as §1

CP335 = experiment: as above; details: P. falciparum in erythrocytes, SYBR Green DNA, 72 h; series mostly up to 28.7 µM
In short: as §1

DFO2036 = experiment: as above; details: P. falciparum in erythrocytes, SYBR Green DNA, 72 h; series mostly up to 28.7 µM
In short: as §1

Dd2 = experiment: as above; details: P. falciparum in erythrocytes, SYBR Green DNA, 72 h; series mostly up to 28.7 µM
In short: as §1

FAB9 = experiment: as above; details: P. falciparum in erythrocytes, SYBR Green DNA, 72 h; series mostly up to 28.7 µM
In short: as §1

GB4 = experiment: as above; details: P. falciparum in erythrocytes, SYBR Green DNA, 72 h; series mostly up to 28.7 µM
In short: as §1

HB3 = experiment: as above; details: P. falciparum in erythrocytes, SYBR Green DNA, 72 h; series mostly up to 28.7 µM
In short: as §1

JCK = experiment: as above; details: P. falciparum in erythrocytes, SYBR Green DNA, 72 h; series mostly up to 28.7 µM
In short: as §1

N140 = experiment: as above; details: P. falciparum in erythrocytes, SYBR Green DNA, 72 h; series mostly up to 28.7 µM
In short: as §1

P93_24 = experiment: as above; details: P. falciparum in erythrocytes, SYBR Green DNA, 72 h; series mostly up to 28.7 µM
In short: as §1

P94_40 = experiment: as above; details: P. falciparum in erythrocytes, SYBR Green DNA, 72 h; series mostly up to 28.7 µM
In short: as §1

PAD = experiment: as above; details: P. falciparum in erythrocytes, SYBR Green DNA, 72 h; series mostly up to 28.7 µM
In short: as §1

PC15 = experiment: as above; details: P. falciparum in erythrocytes, SYBR Green DNA, 72 h; series mostly up to 28.7 µM
In short: as §1

PC26 = experiment: as above; details: P. falciparum in erythrocytes, SYBR Green DNA, 72 h; series mostly up to 28.7 µM
In short: as §1

PC49 = experiment: as above; details: P. falciparum in erythrocytes, SYBR Green DNA, 72 h; series mostly up to 28.7 µM
In short: as §1

SC27B = experiment: as above; details: P. falciparum in erythrocytes, SYBR Green DNA, 72 h; series mostly up to 28.7 µM
In short: as §1

TAB113 = experiment: as above; details: P. falciparum in erythrocytes, SYBR Green DNA, 72 h; series mostly up to 28.7 µM
In short: as §1

TAB165 = experiment: as above; details: P. falciparum in erythrocytes, SYBR Green DNA, 72 h; series mostly up to 28.7 µM
In short: as §1

Chain of ATP-dependent 6-phosphofructokinase (Trypanosoma brucei brucei) (O15648 whole entry, looked up): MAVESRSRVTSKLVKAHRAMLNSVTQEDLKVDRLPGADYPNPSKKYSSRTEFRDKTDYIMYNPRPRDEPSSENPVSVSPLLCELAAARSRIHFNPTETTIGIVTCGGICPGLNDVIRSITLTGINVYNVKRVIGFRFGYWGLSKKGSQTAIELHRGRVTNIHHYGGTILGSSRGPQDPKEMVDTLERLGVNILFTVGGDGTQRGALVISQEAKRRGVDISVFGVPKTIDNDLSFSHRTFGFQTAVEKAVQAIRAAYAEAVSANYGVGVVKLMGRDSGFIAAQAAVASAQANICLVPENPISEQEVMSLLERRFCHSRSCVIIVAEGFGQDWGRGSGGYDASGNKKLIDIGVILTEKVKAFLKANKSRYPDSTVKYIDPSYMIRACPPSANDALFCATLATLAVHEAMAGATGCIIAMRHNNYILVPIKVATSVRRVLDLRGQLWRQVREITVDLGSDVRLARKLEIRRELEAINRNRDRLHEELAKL
Chain of Luciferin 4-monooxygenase (Photinus pyralis) (P08659 whole entry, looked up): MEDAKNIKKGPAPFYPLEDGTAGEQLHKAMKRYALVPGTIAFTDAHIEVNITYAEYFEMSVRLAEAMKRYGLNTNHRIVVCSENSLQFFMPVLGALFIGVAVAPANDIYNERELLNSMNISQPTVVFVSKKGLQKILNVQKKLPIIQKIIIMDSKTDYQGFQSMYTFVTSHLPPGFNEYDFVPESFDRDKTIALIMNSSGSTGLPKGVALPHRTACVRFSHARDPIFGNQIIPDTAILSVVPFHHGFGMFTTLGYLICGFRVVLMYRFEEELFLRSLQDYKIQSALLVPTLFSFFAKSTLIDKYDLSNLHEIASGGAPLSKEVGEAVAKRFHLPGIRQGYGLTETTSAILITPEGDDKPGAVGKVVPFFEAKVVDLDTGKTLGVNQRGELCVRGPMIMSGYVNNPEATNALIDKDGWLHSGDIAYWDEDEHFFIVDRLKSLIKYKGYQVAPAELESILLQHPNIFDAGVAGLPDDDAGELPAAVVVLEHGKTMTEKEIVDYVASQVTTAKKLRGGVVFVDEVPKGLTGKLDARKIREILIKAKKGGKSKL

C=C1/C(=C\C=C2/CCC[C@]3(C)[C@@H]([C@H](C)CCCC(C)(C)O)CC[C@@H]23)C[C@@H](O)C[C@@H]1O
inactive: outcome [1] | Potency [2] | outcome [3] | activity, negative = inhibition ([4]; parasite line A) -3.09% | activity, negative = inhibition ([4]; parasite line B) -9.52% | Potency (3D7) | Potency (AA1029) | Potency (AS120) | Potency (ATS189) | Potency (ATS95) | Potency (C2A) | Potency (CP185) | Potency (CP191) | Potency (CP192) | Potency (CP194) | Potency (CP201) | Potency (CP203) | Potency (CP211) | Potency (CP215) | Potency (CP217) | Potency (CP237) | Potency (CP238) | Potency (CP247) | Potency (CP250) | Potency (CP252) | Potency (CP256) | Potency (CP260) | Potency (CP265) | Potency (CP266) | Potency (CP268) | Potency (CP269) | Potency (CP286) | Potency (CP291) | Potency (CP297) | Potency (CP305) | Potency (CP315) | Potency (CP325) | Potency (CP329) | Potency (CP335) | Potency (DFO2036) | Potency (Dd2) | Potency (FAB9) | Potency (GB4) | Potency (HB3) | Potency (JCK) | Potency (N140) | Potency (P93_24) | Potency (P94_40) | Potency (PAD) | Potency (PC15) | Potency (PC26) | Potency (PC49) | Potency (SC27B) | Potency (TAB113) | Potency (TAB165)
